USP30 block = inhibitors of human USP30 deubiquitinase | Q70CQ3 | purified USP30, Ub-rhodamine cleavage fluorescence | inhibition, % at 25 µM | actives 5.3% (n = 47,000) | AID 1645860
USP8 block = human USP8 deubiquitinase inhibition; actives 4.2% (n = 47,000); P40818; AID 1645853; purified USP8, Ub-rhodamine cleavage fluorescence, 30 min; inhibition, % at 20 µM
Target sequence (P40818 whole entry, looked up): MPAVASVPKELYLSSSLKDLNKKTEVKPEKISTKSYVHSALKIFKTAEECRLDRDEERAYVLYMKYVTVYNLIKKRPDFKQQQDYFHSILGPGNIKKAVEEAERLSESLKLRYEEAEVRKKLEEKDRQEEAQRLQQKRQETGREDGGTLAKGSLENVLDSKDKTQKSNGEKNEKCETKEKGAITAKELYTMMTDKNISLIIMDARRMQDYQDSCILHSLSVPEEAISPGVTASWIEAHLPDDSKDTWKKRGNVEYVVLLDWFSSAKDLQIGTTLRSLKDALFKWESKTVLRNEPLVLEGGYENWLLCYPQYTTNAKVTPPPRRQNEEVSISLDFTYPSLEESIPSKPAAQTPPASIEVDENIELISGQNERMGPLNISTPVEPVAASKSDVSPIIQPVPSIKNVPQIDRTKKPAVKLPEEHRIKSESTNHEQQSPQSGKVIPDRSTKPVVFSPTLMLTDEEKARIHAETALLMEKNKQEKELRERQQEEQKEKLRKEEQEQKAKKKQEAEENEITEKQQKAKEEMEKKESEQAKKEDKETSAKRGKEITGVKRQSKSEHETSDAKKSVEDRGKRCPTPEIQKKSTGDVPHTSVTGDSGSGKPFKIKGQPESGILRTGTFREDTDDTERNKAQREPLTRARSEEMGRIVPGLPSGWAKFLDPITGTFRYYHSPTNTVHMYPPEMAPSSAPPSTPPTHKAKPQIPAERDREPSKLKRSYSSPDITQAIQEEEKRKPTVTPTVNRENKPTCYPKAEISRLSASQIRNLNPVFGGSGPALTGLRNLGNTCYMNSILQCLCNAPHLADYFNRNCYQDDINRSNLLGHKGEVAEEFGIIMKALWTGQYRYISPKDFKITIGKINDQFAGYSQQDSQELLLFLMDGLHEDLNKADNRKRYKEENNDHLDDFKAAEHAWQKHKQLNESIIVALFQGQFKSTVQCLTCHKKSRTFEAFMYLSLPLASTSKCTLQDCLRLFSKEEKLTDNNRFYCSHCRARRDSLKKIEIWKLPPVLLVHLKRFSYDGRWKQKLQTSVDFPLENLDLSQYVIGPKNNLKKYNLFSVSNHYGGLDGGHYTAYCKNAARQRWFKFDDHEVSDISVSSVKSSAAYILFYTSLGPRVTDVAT
USP28 block = inhibitors of human USP28 deubiquitinase; purified USP28, Ub-rhodamine cleavage fluorescence, 30 min; inhibition, % at 25 µM; actives 3% (n = 47,000); AID 1645857
USP17 inh = blocks human USP17 ubiquitin-rhodamine cleavage; AID 1645855; A8MUK1; actives 6.5% (n = 47,000); inhibition, % at 50 µM; purified USP17, Ub-rhodamine cleavage fluorescence, 3 h
Of the large screens only hits and unclear results are named; the others gave an inactive call. A selection: hits, their analogues and other compounds. The true share with any hit is near 13%. No stated cut-off is given here; in the data, active means inhibition above about 30%; inactive means the rest.

O=C(c1cccc2c1C(=O)N(C1CCCCC1)C2)N1CCN(c2ccccn2)CC1	none
O=C(CSc1nnc(-c2sccc2-n2cccc2)o1)c1ccc(Cl)cc1	USP17 inh 33.0
COc1ccc(C)cc1NC(=O)c1nc2ccccc2nc1N1CCCC1	none
CCOc1ccc(NC(=O)c2ccccc2Cc2ccccc2)cc1	none
CC(C)=CCC/C(C)=C/CC/C(C)=C/COc1c(O)cc(C=O)c(C=O)c1O	USP30 block 43.8, USP8 block 70.8, USP28 block 81.1, USP17 inh 80.5
Cc1ccc2c(=O)c(C(=O)N3CCCC3)cn(CC(=O)NC3CCCC3)c2n1	none (no result: USP17 inh)
Cc1cccc(NC(=O)Cn2cc(C(=O)N3CCOCC3)c(=O)c3ccc(C)nc32)c1	USP8 block 34.5
CC(C)CCNC(=O)c1ccc2ccnc(N3CCN(c4ccccc4F)CC3)c2c1	USP8 block 67
O=C(Cc1cc(-c2ccc(F)cc2)on1)Nc1ccccc1C(F)(F)F	USP17 inh 39
Cc1ccc([C@H](C)N2CN(C3CCN(C(=O)CC(C)C)CC3)CC2=O)cc1	none
Cc1cccc(NC(=O)Cn2cc(C(=O)N3CCCCC3)c(=O)c3ccc(C)nc32)c1	none
O=c1ccc(-c2nc(-c3cnccn3)no2)cn1Cc1ccccc1F	USP30 block 33
Cc1cccc(-c2cc(C(=O)Nc3ccccc3F)[nH]n2)c1O	USP30 block 57.7, USP28 block 35.7, USP17 inh 89.7
O=C(Cn1c(=O)c2ccccc2n(CC(=O)Nc2cc(Cl)cc(Cl)c2)c1=O)NCc1ccco1	USP30 block 40, USP8 block 50
CS(=O)(=O)N1CCC[C@@H](Cn2nnc(-c3ccccn3)n2)C1	none
O=C(Nc1ccc(Br)cc1F)c1cc(S(=O)(=O)NCCc2ccccc2)ccc1F	USP30 block 36.0
CCOC(=O)C1CCN(c2nc3ccccc3n2Cc2cccc(F)c2)CC1	none
Cc1nc(-c2ccc(F)cc2)sc1C(=O)N1CCC(C)(C(N)=O)CC1	none
O=C(CSc1nnc2n1CCCCC2)Nc1ccc2[nH]c(=O)[nH]c2c1	USP28 block 33.0, USP17 inh 68.1
CCc1ccc(NC(=O)c2nnn(-c3ccc(C)cc3)c2C)cc1	none
CN(C)c1cc(-n2cnc(C(=O)NCc3ccccc3Cl)c2)ncn1	USP17 inh 52
COc1cc2c(=O)n(CCC(=O)NC3CCCC3)c(=O)n(CC(=O)Nc3ccc(C)c(F)c3)c2cc1OC	USP30 block 34
CC(C)CCNC(=O)c1cccc(-c2cnc(NC3CCCCC3)nc2)c1	USP30 block 32
CC(=O)c1cccc(-c2cnc3sc(NCC4CCOCC4)nn23)c1	none
CCS(=O)(=O)N1CCc2cc(C(=O)Nc3ccc4c(c3)OCCO4)ccc21	USP28 block 92.7
COc1ccc(-c2ccnc(-c3ccc(OCc4cccc(F)c4)cc3)n2)cc1	USP30 block 40.7, USP17 inh 56.2
Cc1sc(NCc2ccccc2)nc1-c1ccccc1	USP28 block 40.3
Cc1ccccc1OCc1nc2c3c(C)c(C)oc3ncn2n1	none
CC(C)c1nc(N2CCCC2=O)sc1C(=O)Nc1ccc(F)cc1	USP28 block 31.8
Cc1noc(C)c1CC(=O)Nc1nnc(-c2ccc(C(C)C)cc2)s1	USP8 block 32
CN1[C@@H](C(=O)O)CS[C@H]1[C@@H]1CSC(c2ccccc2O)=N1	none
CC(C)c1noc(-c2ccn3c(CC(=O)Nc4ccccc4)nnc3c2)n1	USP8 block 40
COc1ccc(-n2nnc(C(=O)Nc3ccccc3)c2N)cc1	USP17 inh 51.0
Cc1c(C)n2c(SCC(=O)Nc3cccc(Cl)c3)nnc2[nH]c1=O	none
CS(=O)(=O)c1ccc(N2CCCN(C(=O)c3ccc(Cl)cc3)CC2)c(F)c1	none
CCOc1ccc2[nH]c(=O)c(-c3nc4cc(C)ccn4c3NC(C)(C)C)cc2c1	none
COc1ccc(N2CCN(C(=O)C(C)N3Cc4ccccc4C3=O)CC2)cc1 (stereo unspecified)	none
Cc1ccc(N(C)S(=O)(=O)c2cccc(C(=O)OCC(=O)c3ccc(-c4ccccc4)cc3)c2)cc1	none
Cc1ccccc1NS(=O)(=O)c1c[nH]c2ncccc12	none (no result: USP17 inh)
CCOc1ccc(CNC(=O)CCC(=O)Nc2ccc3nc(N4CCCCC4)cc(C)c3c2)cc1	none
C[C@]12C(=O)N(c3ccccc3C(=O)NC3CCCCC3)C(=O)N1CCc1c2[nH]c2ccccc12	USP30 block 32, USP17 inh 45
Cc1cc(NC(=O)Cn2c(=O)n(CCC(=O)N3CC=C(c4ccccc4)CC3)c(=O)c3ccccc32)n[nH]1	USP8 block 68
COc1ccc(-n2cc(C(=O)NCCc3ccc(F)cc3)nn2)cc1	USP8 block 37
CCCn1c(C(O)c2cccc3ccccc23)nc2ccccc21 (stereo unspecified)	USP8 block 48
CC1Cc2nc3ccccc3n2CCN1C(=O)Nc1ccccc1 (stereo unspecified)	none
COc1ccc(CCn2c(=O)[nH]c3cc(C(=O)NCc4ccco4)ccc3c2=O)cc1OC	USP8 block 42.3
Clc1ccc(Cc2nn3cc(-c4ccccc4)nc3s2)c(Cl)c1	none
O=C(Nc1nc2ccccc2s1)c1cc2ccc3cccnc3c2[nH]1	USP17 inh 58.5 (no result: USP30 block, USP28 block)
CC(=O)CSc1nc2sc3c(c2c(=O)n1-c1ccccc1)CCCC3	USP30 block 30
O=C(CCn1c(=O)c2ccccc2n(Cc2cccc([N+](=O)[O-])c2)c1=O)N1CC=C(c2ccccc2)CC1	USP30 block 39
CCN1CCN(c2cc(C)c3cc(NC(=O)c4cncc(Br)c4)ccc3n2)CC1	none
CC(C)N1CC2CN(C(=O)c3ccc(F)cc3)CCN2Cc2ccccc21 (stereo unspecified)	none
CN1[C@@H](CCC(=O)NCc2ccco2)CNC(=O)[C@@H]2[C@H]1CCN2Cc1cccc(Cl)c1	none
O=C(CC[C@@H]1NC(=O)N(Cc2ccccc2)C1=O)Nc1ccc2c(c1)OCO2	none
N#Cc1ccccc1OCc1csc(-c2ccccc2)n1	USP28 block 65.5
O=C(Cn1c(=O)n(Cc2ccc3c(c2)OCO3)c(=O)c2ncccc21)NCc1ccccc1	USP30 block 85, USP8 block 38, USP28 block 62, USP17 inh 76
O=C(CCCCn1c(=O)c2ccccc2n(CC(=O)NCCC2=CCCCC2)c1=O)NCc1ccc2c(c1)OCO2	USP17 inh 33 (no result: USP30 block, USP28 block)
COc1ccc(CCNC(=O)c2cn(-c3ccc(F)cc3)nn2)cc1OC	USP30 block 62, USP17 inh 34
CC1CS(=O)(=O)N(c2ccc(C(=O)Nc3ccc4c(c3)OCCO4)cc2)C1=O (stereo unspecified)	USP28 block 78.9, USP17 inh 55.7
Cc1ccc(-c2nc3c(c(SCC(=O)NCc4ccco4)n2)COC(C)(C)C3)cc1	USP17 inh 41.3
CCC(C(=O)NCc1ccncc1)N(c1cccc(Cl)c1)S(C)(=O)=O (stereo unspecified)	none
COc1ccc(-c2nn3c(c2C)NC(=O)CC3C(=O)Nc2ccc3c(c2)OCO3)cc1 (stereo unspecified)	USP30 block 38

Bioassay records as filed in PubChem.
